The full list was thinned out, with hits kept by preference.
RECQ1 helicase = inhibitors of human RECQ1 DNA helicase; AID 2549; RECQ1 DNA unwinding, red fluorescence kinetic read; hit rate 0.54% among 240,000; Potency, µM (titrated, usually from 57.3 µM), for the others: top-dose activity, negative = inhibition, most hits filed as inhibitors; P46063;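 also: plate controls were vehicle for no effect and no enzyme for full effect; nearly all actives have a fitted effect of over 30% in size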
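RECQ1T1 50 nM; forked duplex (20 bp + 30-nt ss tails) 200 nM, ATP 2 mM final; pH 8.0, 2 mM MgCl2, 2.5 ug/ml poly(dI-dC); 15 min compound preincubation; discontinuous kinetic read over 2 h at RT.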
APE1 inh = blocks human APE1 abasic DNA cleavage; recombinant APE1, TAMRA/BHQ-2 abasic DNA cleavage fluorescence; hit rate 0.35% among 350,000; Potency, µM (highest dose often 65.8 µM), inactives show top-dose activity change, negative = inhibition, hits mostly inhibitors; P27695;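 also: plate controls were vehicle for no effect and reference inhibitor for full effect; nearly all actives have a fitted effect of over 55% in size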
Target sequence (P27695 whole entry, looked up): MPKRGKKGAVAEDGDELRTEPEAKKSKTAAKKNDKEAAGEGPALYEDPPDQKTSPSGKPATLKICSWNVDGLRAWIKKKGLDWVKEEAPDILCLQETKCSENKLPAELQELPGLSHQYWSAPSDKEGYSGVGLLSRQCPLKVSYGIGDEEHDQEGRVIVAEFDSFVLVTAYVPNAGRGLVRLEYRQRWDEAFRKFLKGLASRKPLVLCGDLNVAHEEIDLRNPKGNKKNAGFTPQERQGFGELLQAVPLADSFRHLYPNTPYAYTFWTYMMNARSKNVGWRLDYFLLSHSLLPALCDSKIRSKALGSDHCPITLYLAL
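Measures dequenching upon AP-site incision of a 5'-TAMRA/3'-BHQ-2 THF-containing duplex, 50 nM; human APE1 0.75 nM after 15 min room-temperature exposure to compound; kinetic three-point read at one-minute spacing.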
GCN5L2 inh = inhibitors of human GCN5L2 histone acetyltransferase; Q92830; hit rate 0.21% among 390,000; GCN5L2 HAT assay, ThioGlo1 CoA-SH fluorescence; Potency, µM (series often up to 58.9 µM), inactives show at the highest dose activity change, negative = inhibition, usual class: inhibitors
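GCN5L2 (20 nM) in 50mM HEPES pH 7.5, 0.1mM EDTA, 0.01% Tween-20 preincubated 15 min with compounds at room temperature. Reaction started with H3(1-25) 75uM, acetyl-CoA 70uM, ThioGlo1 50uM; CoA-thiol fluorescence (Ex340/Em540) read at 0 and 20 min.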
BLM inh = Bloom syndrome helicase (human) inhibition; P54132; recombinant BLM DNA unwinding, fluorescence dequenching; Potency, µM (series often up to 56.1 µM), for inactives: at the top dose activity change, negative = inhibition, actives largely listed as inhibitors; hit rate 0.2% among 350,000;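 also: plate controls were vehicle for no effect and no enzyme for full effect; nearly all actives have a fitted effect of over 35% in size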
KDM4E inh = inhibitors of human JMJD2E histone demethylase; B2RXH2; JMJD2E catalytic domain, FDH-coupled NADH fluorescence (FDH is formaldehyde dehydrogenase); Potency, µM (series often up to 57.1 µM), for inactives: top-dose activity change, negative = inhibition, hits mostly inhibitors; hit rate 1.6% among 230,000; AID 2147; active = well fitted inhibition curve with a large enough effect, not every such curve was filed as active; inconclusive = small, poorly fitted or top-dose-only effect, or another doubt; inactive = no such curve, though single readings can be large or run the other way;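 also: 0% = wells with enzyme and -100% = buffer wells without enzyme; nearly all actives have a fitted effect of over 50% in size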
Target sequence (B2RXH2 1-337 limits assumed): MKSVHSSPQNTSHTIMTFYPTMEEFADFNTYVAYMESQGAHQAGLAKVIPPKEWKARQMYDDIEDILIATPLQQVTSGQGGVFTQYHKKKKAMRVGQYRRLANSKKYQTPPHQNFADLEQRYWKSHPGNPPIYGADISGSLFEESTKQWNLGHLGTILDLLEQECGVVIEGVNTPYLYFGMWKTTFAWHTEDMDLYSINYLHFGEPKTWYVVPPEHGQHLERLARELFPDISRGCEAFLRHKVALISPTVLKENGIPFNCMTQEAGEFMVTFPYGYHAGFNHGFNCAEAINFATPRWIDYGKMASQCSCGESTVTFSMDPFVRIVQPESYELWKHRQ
L3MBTL1 inh = blocks human L3MBTL1; AlphaScreen L3MBTL1–H3K9me1 peptide binding; Potency, µM (top dose mostly 57.1 µM), inactives show at the highest dose activity, negative = inhibition, actives largely listed as inhibitors; hit rate 0.66% among 230,000; also: nearly all actives have a fitted effect of over 60% in size
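AlphaScreen assay: L3MBTL1 (50 nM final) was preincubated 30 min at room temperature with biotinylated H3(1-15)K9me1 peptide (75 nM final), then 30 min with library compounds; streptavidin donor and nickel chelate acceptor beads (10 ug/mL final) added, 30 min dark.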
* = called active by the depositor; i = inactive; ? = inconclusive; · = no result shown; ! = a repeat was not active; [ ] = remark or other dose. Unless noted, calls follow the shape of the dose curve; as a rule, active = well fitted curve in the direction sought with a large enough effect; inconclusive = small, poorly fitted or top-dose-only effect, or another doubt; inactive = no such curve, though single readings can be large; an effect the other way counts as inactive or inconclusive. Unless noted, % is scaled to controls: 0 for no effect and ±100 for the full control effect; potency is read from the fitted curve at half-maximal effect.

SMILES | RECQ1 helicase | APE1 inh | GCN5L2 inh | BLM inh | KDM4E inh | L3MBTL1 inh
O=c1c(-c2ccccc2)coc2cc(O)cc(O)c12 | -13% | ? | 28µM* | 22µM* | 5% | ·
CC1=CC2=NC(=O)/C(=C\c3cc(C)n(-c4cccc(Cl)c4)c3C)C(=N)N2O1 | -7% | -3% | -22% | 1% | 28µM* | -5%
O=Cc1ccccc1-n1cccn1 | -2% | -5% | -1% | -3% | -2% | -3%
Cc1cccc2sc(NC(=O)C3CCCO3)nc12 (centres undefined) | -9% | 4% | -4% | 3% | 3% | 1%
Cn1nc(C(=O)Nc2ccc(S(=O)(=O)Nc3ncccn3)cc2)ccc1=O | i | 2% | -15% | -10% | ? | ·
CCS(=O)(=O)NCc1ccc2c(c1)cc(C)n2C | -4% | 0% | -20% | -8% | -24% | -5%
Oc1ccccc1/C=N/NC(=S)NC1CC2CC1C1C=CCC21 (centres undefined) | -10% | -1% | -9% | -17% | 16µM* | -17%
CCCCn1nc(C(=O)Oc2ccc3c(C)cc(=O)oc3c2)c2ccccc2c1=O | -2% | -3% | ? | -1% | ? | 10%
Cc1ccccc1N1C(S)=C(C#N)C(=O)NC1c1ccco1 (centres undefined) | 25µM* | 14% | -1% | -27% | -29% | ?
CN1/C(=C/c2cc[n+](C)c3ccccc23)C=Cc2ccccc21 | ? | -3% | -24% | ? | 11µM* | ·
Cc1cc(/C=C2/C(=N)N3C(=NC2=O)SN=C3S(C)(=O)=O)c(C)n1-c1ccccc1F | -28% | 23% | 22µM* | -11% | ? | ·
O=C(CC1Sc2ncnn2C1=O)Nc1ccc(Br)cc1 (centres undefined) | i | -10% | -7% | 0% | 2.2µM* | 3%
O=C(O)c1ccc2nc(-c3ccco3)c(-c3ccco3)nc2c1 | -14% | ? | -17% | -1% | 2% | 2.2µM*
CNC(=S)N1CCn2cccc2C1c1ccc(F)cc1 (centres undefined) | i | -1% | -6% | 0% | -10% | 9%
COc1ccccc1O | -2% | -17% | 0% | -3% | · | ·
Cc1nc(C)c(C(=O)Nc2nc3c(C)cccc3s2)o1 | -28% | ? | -18% | -20% | 6% | 20µM*
Cc1ccccc1CC(=O)Nc1ccc(C(=O)N2CCCC2)cc1 | · | 32% | -19% | -1% | · | ·
Cc1ccc(S(=O)(=O)c2cnc(SCC(=O)Nc3cc(C)cc(C)c3)nc2N)cc1 | · | · | -11% | -3% | · | ·
O=C(CCC(=O)Nc1ccc(F)cc1)N/N=C/c1ccc(O)cc1O | -3% | 4% | -1% | -12% | 25µM* | ·
N#Cc1c(-c2ccc(F)cc2)no[n+]1[O-] | · | 2% | · | · | · | ·
CC[C@H](NC(=O)[C@H](CCCN=C(N)N)NC(=O)[C@H](Cc1c[nH]c2ccccc12)NC(=O)[C@@H](N)CS)C(=O)N[C@@H](CCCN=C(N)N)C(=O)N[C@@H](Cc1ccc(O)cc1)C(N)=O | 0% | -4% | ? | 20% | · | ·
CCOc1ccccc1NC(=O)Nc1ccc2nc(N3CCN(C)CC3)cc(C)c2c1 | · | · | 22% | ? | · | ·
CC(=O)C1=C(c2ccccc2)NC(=S)NC1c1ccc(O)c(O)c1 (centres undefined) | ? | 13µM* | -11% | -16% | 22µM* | ?
Clc1cccc(Cl)c1C1Nc2cccc3cccc(c23)N1 | · | 35% | -10% | -12% | · | 14µM*
CCCOP(=O)(c1ccc(N(C)C)cc1)C(O)c1ccncc1 (centres undefined) | 14% | 12% | -3% | -2% | 18µM* | ·
SMILES | RECQ1 helicase | APE1 inh | GCN5L2 inh | BLM inh | KDM4E inh | L3MBTL1 inh
O=C(O)CCCNc1cc(N2CCC3(CC2)OCCO3)c2noc3c2c1C(=O)c1ccccc1-3 | -25% | ? | ? | -25% | ? | 10µM*
O=c1cc(-c2cccc(O)c2O)oc2ccccc12 | 6.3µM* | -6% | · | 0% | 7.1µM* | ·
Cc1cc(C)c(S(=O)(=O)Nc2cc(SCC(=O)O)c(O)c3ccccc23)cc1C | -9% | ? | 17% | 16µM* | 28µM* | ?
Cc1cc(C)cc(NC(=O)[C@H]2O[C@@H]3OC(C)(C)O[C@@H]3[C@H]3OC(C)(C)O[C@H]32)c1 | · | · | -5% | 1% | · | ·
O=C(NCCC1=CCCCC1)c1ccc2c(c1)ncn2-c1ccc(F)c(F)c1 | · | · | -4% | -3% | · | ·
Cc1ccc(Nc2c(-c3ccccc3O)nc3cc(C)ccn23)cc1 | · | · | 25µM* | -8% | · | ·
CCOc1ccccc1NC(=O)Cn1c(=O)n(Cc2nc(C)no2)c(=O)c2ccccc21 | · | · | -3% | -1% | · | ·
Cc1ccc(-c2csc3n[nH]c(=S)n23)cc1 | -10% | -1% | 25µM* | -1% | ? | 4%
CCC(CC)C1C(C#N)=C(N)Oc2cc(C)oc(=O)c21 (centres undefined) | -11% | 17% | -3% | -5% | 0% | ·
CCn1c(C)nc2cc(C(=O)N/N=C/c3cccc(O)c3O)ccc21 | i | -10% | -7% | -10% | 3.5µM* | ?
O=C(N/N=C/c1cc(Br)ccc1O)c1ccncc1 | 13% | 1% | -12% | 2% | 28µM* | 32µM*
CCCCCCCCCCCCC/C=C/[C@@H](O)[C@H](CO)NC(=O)CCCCC | i | ? | -9% | -13% | · | ·
Cc1ccc(S(=O)(=O)Oc2ccc(N=Nc3ccc(-c4ccc(N=Nc5c(O)ccc6cc(S(=O)(=O)O)cc(S(=O)(=O)O)c56)c(C)c4)cc3C)cc2)cc1 | 25µM* | 35µM* | · | · | · | ·
CCOc1ccccc1-c1nnc2n1N=C(c1c(OC)cccc1OC)CS2 | -5% | -3% | · | 3% | · | ·
CC1=C(CC(=O)O)c2cc(F)ccc2/C1=C\c1ccc(S(C)=O)cc1 (centres undefined) | 0% | -2% | ? | ? | 35µM*! | ·
CCc1ccc(OCc2cc(=O)n3c4c(sc3n2)CCCC4)cc1 | · | · | -5% | -5% | · | ·
CC(C)Cn1c2c(c(O)c(C(=O)Nn3c(Cc4ccccc4)nc4ccccc4c3=O)c1=O)CCCC2 | -7% | -1% | -4% | -10% | ? | -5%
CCCCOCc1cc(CN2CCN(c3cccc(Cl)c3)CC2)c(O)c2ncccc12 | · | · | 20µM* | -4% | · | ·
CCCOCc1cc(CN2CCN(c3cccc(Cl)c3)CC2)c(O)c2ncccc12 | · | · | -13% | -7% | · | ·
COc1ccccc1N1CSC2=C(C#N)C(c3ccc(SC)cc3)CC(=O)N2C1 (centres undefined) | ? | -3% | ? | -30% | 22µM* | 22µM*
Cc1nn(CC(=O)N2CCC(C)CC2)c(=O)c2cc3sccc3n12 | · | · | -5% | -1% | · | ·
